# Screening data as filed in PubChem.
# aSyn 5UTR inh = 5' untranslated region of α-synuclein, MLPCN primary screen. alpha-synuclein 5'UTR reporter, inhibitor activity. 300,000 tested, 0.82% active. inhibition, % (tested at 7.5 µM); in the data active means inhibition above about 60%; inconclusive means no clear call, values can overlap the other calls;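 further: H4 neuroglioblastoma cells stably carrying SNCA 5'UTR luciferase fusion; 0% = DMSO wells and 100% = positive control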
# APP 5UTR inh = APP translation inhibition; SH-SY5Y APP 5'UTR-luciferase reporter, luminescence; 190,000 tested, 0.82% active; inhibition, % at 2 µM;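 active means inhibition above a set limit, derived from the sample mean plus 3 SD, cut at about 45% in these data; inconclusive means one replicate passes the limit while the other fails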
# KLF5 inhibitor = kruppel-like factor 5 inhibition; inhibition, % at 5 µM; AID 1700; 290,000 tested, 0.23% active; DLD-1 KLF5 promoter-luciferase reporter, luminescence;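 active means inhibition above a per-plate limit of that plate's mean compound inhibition plus 3 SD, cut at about 60% in these data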;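 further: 0% = DMSO wells and 100% = LY294002 at 200 µM; higher means less KLF5 promoter-driven luciferase light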
# BaF3 parental = counter-screen for JAK2V617F inhibitors: parental Ba/F3 viability inhibitors; CellTiter-Glo ATP luminescence; inhibition, % at 5.6 µM; 220,000 tested, 1.1% active; AID 1486;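 active means inhibition above a per-campaign cutoff, the mean inhibition of all tested compounds plus 3 SD, cut at about 27% in these data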;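 further: 0% = DMSO wells and 100% = JAK Inhibitor I control wells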
# IEC-6 tox = IEC-6 cytotoxicity, counter-screen for KLF5 inhibitors; luminescence viability; inhibition, % at 5 µM; 290,000 tested, 0.78% active; AID 1825; in the data active means inhibition above about 22%;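 further: 0% = plate median of test compound wells and 100% = cytotoxic reference compound wells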
# Ba/F3 V617F tox = loss of viability in JAK2V617F-driven Ba/F3 cells. 220,000 tested, 1.1% active. inhibition, % at 5.6 µM. Ba/F3 EpoR-JAK2V617F viability, ATP luminescence;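 active means inhibition above the campaign mean plus 3 SD over all tested compounds, cut at about 24% in these data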;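 further: cytokine-independent growth of Ba/F3 cells driven by EpoR plus mutant JAK2; 0% = DMSO-treated cells and 100% = JAK inhibitor I control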
# * marks the source's active call; other numbers are inactive results; u = inconclusive; x = no result given. Compounds with a hit are over-represented: about 2.1% of the library has one in this group of screens.
SMILES,aSyn 5UTR inh,APP 5UTR inh,KLF5 inhibitor,BaF3 parental,IEC-6 tox,Ba/F3 V617F tox
N/C(=N\OC(=O)c1cccc(F)c1)c1ccccn1,23,x,-50,x,3,x
C/C(=N\NC(=O)c1ccc(NS(=O)(=O)c2cccs2)cc1)c1ccccn1,71*,x,-18,-1,-1,0
C/C(=N\NC(=O)c1cc(-c2cccs2)nc2ccccc12)c1ccccn1,79*,71*,-1,7,2,4
CCCC(O)(c1ccc(CC)cc1)C(CN1CCOCC1)c1ccccc1 (configuration not stated),18,x,-33,x,-8,x
CCN1CCc2c(C#N)c(NCc3ccccc3)nc(N(CC)CC)c2C1,37,5,-6,50*,-11,19
CN1/C(=C\C(=O)COC(=O)CN2C(=O)C3CC=CCC3C2=O)C(C)(C)c2ccccc21 (configuration not stated),1,-2,-17,4,-2,5
Cc1cc(C(=O)N2CCN(c3ccc([N+](=O)[O-])cc3)CC2)n[nH]1,9,x,8,x,4,x
Cc1ccc(C(=O)Nc2ncc(Cc3ccc(F)cc3)s2)o1,-107,-134,-107,71*,45*,80*
CCN(CC(=O)Nc1cccc(OC)c1)c1ncnc2sc(C)c(C)c12,-24,-3,11,4,3,-2
CCN(C(=O)c1ccc(C(C)(C)C)cc1)c1nnc(Cn2nnc3ccccc32)s1,-23,13,-28,55*,9,27*
COc1cccc(Cn2c(NCC(C)C)nc3c2c(=O)n(C)c(=O)n3C)c1,9,-9,-17,5,6,2
O=C1CC(c2cccc(Br)c2)c2cc3c(cc2N1)CCC3 (configuration not stated),34,54*,25,62*,14,46*
COc1ccc(OC)c(NC(=O)Cc2coc3ccc4ccccc4c23)c1,-2,68*,-15,4,-4,-3
CSCCC(NS(=O)(=O)c1cccs1)C(=O)NCc1cccs1 (configuration not stated),3,47*,6,5,-2,-2
Cc1ccc(-n2nc3ccc(N)cc3n2)c(C)c1,66*,x,-48,x,7,x
CC(C)CC(NC(=O)c1ccc(Cl)cc1)C(=O)OCC(=O)c1ccc2c(c1)NC(=O)CO2 (configuration not stated),96*,25,-23,2,-1,2
CCN1CCN(CCCN(Cc2ccco2)C(=S)Nc2ccc(C)c(Cl)c2)CC1,16,3,-4,32*,1,37*
COc1ccc(/C=N/NC(=O)c2cc(=O)[nH]c3ccccc23)cc1OC,22,1,-12,39*,2,3
O=C(C[n+]1cc(-c2ccccc2)n2c1CCCCC2)c1ccc(Cl)cc1,-6,2,-3,56*,1,53*
Cc1ccc(S(=O)(=O)Nc2ccc3nc(C)sc3c2)cc1,-19,13,-21,39*,5,34*
CCN1/C(=C/C=C/c2sc3ccccc3[n+]2CC)Sc2ccccc21,40,x,x,x,x,x
Cc1ccc(NC(=S)N(CCCN2CCN(C)CC2)Cc2cccs2)cc1C,9,6,8,29*,10,36*
CCOc1ccc(N(CC(=O)NCc2ccc(F)cc2)C(=O)CCC(=O)Nc2nccs2)cc1,2,x,4,x,2,x
CC(=O)/C=C1\N(C)c2ccc(C)cc2C1(C)C,4,12,-10,39*,-2,42*
C/C(=N\NC(=O)c1cc(C)nc2ccccc12)c1ccc([N+](=O)[O-])cc1,38,6,-29,7,0,0
SMILES,aSyn 5UTR inh,APP 5UTR inh,KLF5 inhibitor,BaF3 parental,IEC-6 tox,Ba/F3 V617F tox
COc1ccc(C2=Nn3c(nnc3-c3ccncc3)SC2)cc1OC,72*,9,-2,1,0,0
O=S(=O)(NCc1cccs1)c1ccccc1Cl,0,x,x,x,x,x
COc1ccccc1NC(=O)Cn1nnc(C(=O)Nc2ccccc2)c1N,-9,8,-22,94*,-2,1
Cc1ccccc1N=Nc1ccc(O)c2ncccc12,u,77*,-6,1,-2,3
N/C(=N\OC(=O)c1cccc(Br)c1)c1ccccn1,72*,x,-74,x,11,x
Cc1cc(Br)ccc1NC(=O)CN(C)C(=O)c1cc([N+](=O)[O-])ccc1N1CCOCC1,4,x,x,x,x,x
COc1ccc(NC(=O)C(=O)NCCC2CCCCN2S(=O)(=O)c2ccccc2)cc1 (configuration not stated),-49,x,x,x,x,x
COC(=O)C1(C)CN(S(=O)(=O)c2ccc(C)cc2)c2cc(OC)ccc2C1=O (configuration not stated),14,-7,-9,3,7,2
Cc1cc(C)c2c(CN3CCCCC3)cc(=O)oc2c1,-8,x,-21,x,2,x
CCCNc1nc2c(c(=O)n(C)c(=O)n2C)n1Cc1ccc(F)cc1,20,-6,-11,36*,6,22
S=C(Nc1ccccc1)N1CCC(Cc2ccccc2)CC1,-10,x,9,x,7,x
C=CCn1c(-c2ccc(OC)cc2)nc2ccccc21,-73,-11,-24,38*,1,42*
COCCNC(=O)CCN1N=C(c2ccccc2)CCC1=O,-18,x,-34,x,4,x
CCOC(=O)c1c(C)[nH]c(C(=O)N/N=C\c2ccccc2O)c1C,87*,67*,-23,1,8,0
COc1ccc(OC)c(NC(=O)CCn2ccnc2)c1,-7,x,-28,x,3,x
CCCCOc1ccc(N(CC(=O)NCCOC)C(=O)CCC(=O)Nc2ccccn2)cc1,-8,x,-6,x,4,x
COc1ccc(-c2csc(Nc3ccc(S(N)(=O)=O)cc3)n2)cc1OC,62*,-6,-25,2,-3,-2
Cc1cc(OCC(O)CNC(C)c2ccccc2)ccc1C(C)C (configuration not stated),0,x,-12,x,1,x
O=C(Nc1ccccc1F)c1cc(S(=O)(=O)N2CCOCC2)cs1,-21,x,-37,x,0,x
O=C(C[n+]1cc(-c2ccc(F)cc2)n2c1CCC2)c1cccs1,-144,x,-54,29*,-5,11
CC[n+]1c(C)cc2c(sc3ccccc32)c1C,x,4,-37,71*,0,88*
CC(C)CCNC(=O)c1onc(CSc2nc3ccccc3[nH]2)c1C(=O)NCCC(C)C,15,x,0,x,4,x
CN(C)c1ccc(/C=N/N=C(N)N)cc1[N+](=O)[O-],-4,-7,-11,7,3,3
O=C(Nc1ccccn1)c1cc2ccccc2o1,42,-86,-34,7,6,0
CN(CCN1CCOCC1)C(=O)c1cc(COc2ccc(F)c(F)c2)on1,-24,x,-27,x,-10,x
